Compound activity as filed in PubChem BioAssay.
Many of the other results were omitted from the sample, so hits are more common in it than they were.
FECH inh = inhibitors of human ferrochelatase, primary screen, biochemical, purified FECH, Ni-mesoporphyrin absorbance. Ni-mesoporphyrin absorbance 550 nm. calls only at 10 µM (by protocol). 20,000 tested, 3.3% active;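 active = enzyme reaction rate more than 3 SD below the solvent-only control wells on the same plate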;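 note: lower slope than DMSO wells means FECH inhibition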
Target sequence (P22830 whole entry, looked up): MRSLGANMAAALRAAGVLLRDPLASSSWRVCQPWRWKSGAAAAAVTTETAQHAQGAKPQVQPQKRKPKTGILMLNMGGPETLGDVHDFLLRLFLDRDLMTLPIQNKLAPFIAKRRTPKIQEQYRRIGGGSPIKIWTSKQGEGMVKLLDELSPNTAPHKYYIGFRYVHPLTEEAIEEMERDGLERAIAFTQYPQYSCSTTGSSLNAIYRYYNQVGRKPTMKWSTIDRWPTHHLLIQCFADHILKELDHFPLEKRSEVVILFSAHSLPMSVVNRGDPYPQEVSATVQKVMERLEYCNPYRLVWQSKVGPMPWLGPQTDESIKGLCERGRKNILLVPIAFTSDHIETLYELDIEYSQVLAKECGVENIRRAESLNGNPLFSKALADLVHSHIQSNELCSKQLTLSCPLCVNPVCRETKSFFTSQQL
Starred values were filed as active, the others as inactive; i = inactive; + = active, no number.

SMILES	FECH inh
O=S(=O)(Nc1nc2n(n1)C(c1ccc(Cl)cc1)C=C(c1ccc(Cl)cc1)N2)c1ccc(Cl)cc1 (configuration not stated)	i
CCc1cc(Sc2ccccc2NC(=O)c2ccc(Cl)cc2)n2ncnc2n1	i
CCc1c(C)nc2ncnn2c1Sc1ccc(NC(=O)Nc2cccc(C)c2)cc1	i
Fc1cccc(Cl)c1-c1nccn1Cc1cnc2ccccn12	i
Cc1ccc(NC(=O)C2CCN(c3ccc(-c4cccs4)nn3)CC2)cc1N(C)C	i
COCCCNC(=O)CSc1nc(-c2cccc(Cl)c2)nc2cc(=O)[nH]n12	i
COc1ccc(CNc2nc3nc(CNc4cccc(C)c4C)cc(=O)n3[nH]2)cc1	i
CCOc1ccc(-c2nc(CSc3nc(-c4cccnc4)cc(=O)[nH]3)c(C)o2)cc1	i
NS(=O)(=O)c1ccc(NC(=O)c2ccc(=O)n(Cc3cccc(F)c3)c2)cc1	i
O=C1CN(Cc2ccccc2)S(=O)(=O)c2ccccc2N1Cc1ccccc1F	+
Cc1ccc(CN2CCCN(CC(=O)Nc3cccc(Cl)c3)S2(=O)=O)cc1	i
COc1ccc(C(=O)N2CCN(S(=O)(=O)c3cc4c5c(c3)CCN5C(=O)CC4)CC2)cc1OC	i
CCN1C(=O)C2CCCN2c2ccc(C(=O)O)cc21 (configuration not stated)	i
Cc1cccc(N(Cc2nc3nc(C)cc(C)n3n2)C(=O)C(C)C)c1	+
Cc1cccnc1NCCNC(=O)c1cccc2ccnn12	i
CC(C)Cc1ccc(S(=O)(=O)NCc2nc3cccnc3n2C)cc1	i
CCn1c(C2CCN(C(=O)C3(Cn4cccn4)CC3)CC2)nn(C)c1=O	i
COCCn1c(CNC(=O)c2ccncc2)nc2cccnc21	i
CC(=O)Nc1ccc(S(=O)(=O)N2CCN(c3nc(C)cc(N4CCCCC4)n3)CC2)cc1	+
Cc1ccc(NC(=O)CN2CCN(Cc3ccccc3C)S2(=O)=O)cc1	i
O=C(CSCc1ccccc1Cl)NCc1ccsc1	i
O=C(NC1CCCC1)C1CCN(c2ncnc3c2nc2n3CCCCC2)CC1	i
CC(C)CN1CC(C(=O)N2CCC(Oc3ncccn3)CC2)CC1=O (configuration not stated)	i
CC(C)CCNC(=O)c1[nH]cnc1C(=O)NC(c1ccccc1)c1ccccc1	i
CCc1c(C)nc2ncnn2c1Sc1ccc(NC(=O)Nc2cc(OC)c(OC)c(OC)c2)cc1	+
SMILES	FECH inh
Cc1nn(C)c(C)c1-c1ccnc(NCc2ccc3c(c2)n(C)c(=O)n3C)n1	i
CCOc1ccc(NC(=O)CN2CCCN(Cc3ccc(C)cc3)S2(=O)=O)cc1	+
N[C@@H]1c2ccccc2C2(CCN(C(=O)c3nccc4ccccc34)CC2)[C@H]1O	i
O=C(Nc1nc2n(n1)C(c1c(F)cccc1Cl)C=C(c1ccccc1)N2)c1ccccc1 (configuration not stated)	+
C/C=C(\C)CN1CCC(OCc2cccnc2)CC1	i
CCC(=O)Nc1ccccc1-c1nnc(SCC(=O)Nc2cc(C)cc(C)c2)[nH]c1=O	+
Cn1nnnc1SCCNC(=O)c1cnc(-c2ccccc2)nc1	i
COc1ccc(CC(=O)NC2CC(=O)N(c3ccc(F)cc3)C2)cc1OC (configuration not stated)	i
O=C1CC(c2cn[nH]c2-c2cccc(F)c2)c2cc3cn[nH]c3cc2N1 (configuration not stated)	i
Cc1ccccc1C1(O)CCN(Cc2cnc(N3CCCC3)nc2)C1 (configuration not stated)	i
O=C(NCCCn1c(C(F)(F)F)nc2cccnc21)NCc1cccc(F)c1	i
CCCc1c(C)nc2ncnn2c1Sc1ccc(NC(=O)c2cc(OC)cc(OC)c2)cc1	+
CCc1cc(Sc2ccccc2NC(=O)c2ccc(Cl)cc2OC)n2nc(C)nc2n1	i
CCOC(=O)CCc1c(C)nc2nc(CNc3ccccc3OC)[nH]n2c1=O	i
Cc1ccc(CN2CCCN(CC(=O)NCc3ccccc3)S2(=O)=O)cc1	+
COC(=O)c1cc2ccsc2n1CC(=O)Nc1c(C)cccc1C	i
Cc1oc(-c2ccccc2)nc1CSc1nc(-c2ccccc2)cc(=O)[nH]1	i
CN(C)c1nc(Nc2ccc(Cl)cc2)c2cnn(-c3ccccc3)c2n1	i
CCCc1cc(=O)n2[nH]c(CNc3cccc(Cl)c3C)nc2n1	+
Cc1cc(C)n2nc(CN(C(=O)c3ccccc3)c3ccc(Cl)cc3)nc2n1	i
COc1cccc(Nc2nc(N3CCOCC3)nc3c2cnn3-c2ccccc2)c1	i
Cc1ccc(NCc2cc(=O)n3[nH]c(NCc4ccccc4)nc3n2)c(C)c1	i
Cc1nc2ncnn2c(Sc2ccc(NC(=O)Nc3ccc(Br)cc3F)cc2)c1C	i
O=C(c1cc(C2CC2)[nH]n1)N1CCCC1c1nccs1 (configuration not stated)	i
CCc1ccc(C2CC(=O)Nc3n[nH]c(-c4cccs4)c32)o1 (configuration not stated)	i
SMILES	FECH inh
COc1ccc(CNc2nc3nc(CNc4cc(Cl)ccc4OC)cc(=O)n3[nH]2)cc1	i
CCN(CC)C(CNC1CCN(C)CC1)c1ccco1 (configuration not stated)	i
CN1CCNC(=O)C12CCN(C(=O)C1=CC(=O)CC(C)(C)O1)CC2	i
COc1ccc(CNc2nc3nc(CNc4ccc(C)c(C)c4)cc(=O)n3[nH]2)cc1	i
COc1ccc(C(=O)Nc2ccc(Nc3nc(C)cc(N4CCCC4)n3)cc2)cc1OC	i
COc1ccnc(CN2CCOC(c3ccc(Cl)cc3)C2)c1OC (configuration not stated)	i
Cc1ccc(Cn2c(CNC(=O)c3cccnc3)nc3cccnc32)cc1	+
CCc1nc2nc3c(c(=O)n2[nH]1)CCC3	i
Cc1ccsc1CNc1ccccc1C(=O)NCCc1cnc[nH]1	i
CCOC(=O)CCc1c(C)nc2nc(CNc3cccc(C)c3)[nH]n2c1=O	+
Cc1ccoc1C(=O)N(C)Cc1nc(C(C)C)no1	i
CCCc1cc(NCC(C)C)n2nc(-c3cccnc3)nc2n1	i
COc1ccc(S(=O)(=O)Nc2cnc(N3CC=C(c4ccccc4C)CC3)c(C(=O)O)c2)cc1	i
O=C(O)c1cc(CN2CCN(c3ncc(Cl)cn3)CC2)ccc1O	i
COc1ccc(NS(=O)(=O)c2cc(-c3ccc(=O)[nH]n3)ccc2Cl)cc1	i
CCOc1ccc(Nc2nc(N(CC)CC)nc3c2cnn3-c2ccccc2)cc1	i
Cc1cnc(NCCNC(=O)c2cccnc2)nc1N(C)C	+
COc1ccc(NC(=O)CN2CCN(Cc3ccccc3C)S2(=O)=O)cc1	i
CCN1C(SCC(=O)Nc2ccc(F)c(Cl)c2)=NS(=O)(=O)c2ccccc21	+
CCn1ncc(CN(C)c2cc(C(C)C)nc(C)n2)c1C	i
NCc1ccccc1/C=C/c1ccccc1	i
COc1ccc(C(=O)N(Cc2nc3nc(C)cc(C)n3n2)c2ccccc2)cc1	i
CCOCCCNc1nc(Nc2cccc(OC)c2)c2cnn(-c3ccccc3)c2n1	i
Cc1ccc(S(=O)(=O)N(Cc2nc3nc(C)cc(C)n3n2)c2ccc(Cl)cc2)cc1	+
